Outcome and AC50 data for 40 compounds are collected here from PubChem BioAssay (EPA / NIEHS).

The source made the active and inactive calls. The calls were made as follows: active = hit-call score of the fitted dose curve at least 0.9, where 1 is the maximum; inactive = score below 0.9.

Read-out in the experiment: growth arrest and DNA damage 45 (GADD45G), GADD45G (gene 10912)
Nature of the experiment: LTEA_HepaRG_GADD45G: Life Technologies and Expression Analysis (LTEA) Assay for growth arrest and DNA damage 45 (GADD45G) using HepaRG (AID 2283499). The settings on record: mRNA level, 48 h; actives raise or lower the signal. The protocol:
LTEA_HepaRG is a cell based, multiplexed-readout assay that uses HepaRG, a human liver cell line, with measurements taken at 48 hours after chemical dosing on a 96-well plate.LTEA_HepaRG_GADD45G is one of 102 assay component(s) measured in the LTEA HepaRG cell culture assay. It is a marker of Cell proliferation, survival, death.Data from the assay component LTEA_HepaRG_GADD45G was analyzed into 1 endpoint. This assay endpoint, LTEA_HepaRG_GADD45G, was analyzed with bidirectional fitting relative to DMSO as the negative control and baseline of activity. Using a type of inducible reporter, measures of mRNA induction for gain or loss-of-signal activity can be used to understand regulation of transcription factor activity. To generalize the intended target to other relatable targets, this assay endpoint is annotated to the mutagenicity response intended target family, where the subfamily is Cell proliferation, survival, death.
A total of 1060 chemcials from the ToxCast library were tested in eight-point concentration-response experiments. Cell culture and cytotoxicity assays were conducted at Thermo Fisher Scientific's Custom Services facility (Madison, WI). A single lot of human HepaRG cells (Thermo Fisher Scientific, Frederick, MD) was used for the cell culture experiments. 96-well format collagen type I coated plates of human HepaRG cells were prepared using established methods. Briefly, cryopreserved HepaRG cells were thawed, plated at a density of approximately 100,000 cells/well in HepaRG Thaw, Plate, and General Purpose media (HPRG770, Thermo Fisher Scientific), and incubated for 48 hours. 0.5% DMSO was selected as vehicle control to balance the requisite need of DMSO in HepaRG cultures to maintain differentiation (for example, baseline metabolism, proportions of hepatocytes vs. cholangiocytes), while enabling further hepatic receptor pathway activation (for example, PXR and CAR) in response to chemical exposure. 48 hours after plating, the culture medium was replaced with HepaRG Serum-Free Incudtion Media. Cells were exposed to each test chemical in duplicate and maintained in CO2 incubators for another 48 hours. Chemical plates were thawed to room temperature and 200x concentrations of treatment groups were prepared. 8-point conentration-reponse curves were made with the highest exposure at 100 uM, followed by half-log dilutions, all in 0.5% DMSO. Each test plate contained variouse controls, induction positive controls (1mM phenobarbital), cytotoxicity positive controls ([…] aflatoxin B1), vehicle controls (0.5% DMSO), and total lysis controls (0.5% DMSO). Cell morphology images were taken using an Essen IncuCyte FLR automated microscope, with six 96-well plates imaged in about 24 minutes. Images were captured and exported and JPEG files. Spent culture media was transfered to black-well plates for the LDH assay, and remaining media was sorted at -80 C for later use. Cells were treated with RLT buffer and frozen until shipped for gene expression analysis. Total RNA was isolated from the cell suspension in 75 uL of Buffer RLT (Qiagen, Germantown, MD 20874) by Quintiles/Expression Analysis (Durham, NC) using a custom isolation procedure. Total RNA from each plate well was transferred to a preamplification plate. Fluidigm's 96.96 Dynamic ArrayTM (Fluidigm, Amsterdam, the Netherlands) technology was used for gene expression analyses by quantitative reverse transcription polymerase chain reaction (qRT-PCR, performed by Quintiles/Expression Analysis, Durham, NC)89. Standard TaqManTM Assays (Applied Biosystems/ThermoFisher Scientific, Foster City, CA) were used to assess the expression of 93 genes selected based on their selectivity and sensitivity to important hepatic receptors known to be modulated by environmental chemicals; importance in human hepatocyte functionality; and hepatotoxicity. […]
Turning to `CN(C)[C@@H]1C(=O)C(C(N)=O)=C(O)[C@@]2(O)C(=O)C3=C(O)c4c(O)cccc4[C@@](C)(O)[C@H]3C[C@@H]12`, the outcome was inactive.
In the case of `CCC[CH2][Sn]([Cl])([CH2]CCC)[CH2]CCC`, the AC50 was 5.56 µM (active).
On the same count and under the same terms, then `Cn1cc(-c2ccccc2)c(=O)c(-c2cccc(C(F)(F)F)c2)c1`, with 50 µM (active).
Consider `CS(=O)(=O)NC(=O)c1cc(Oc2ccc(C(F)(F)F)cc2Cl)ccc1[N+](=O)[O-]`, for which the compound was called inactive.
On the same count and under the same terms, the result for `Oc1ccc2ccc3cccc4ccc1c2c34` reads “inactive”; that for `Clc1ccc(C(c2ccc(Cl)cc2)C(Cl)Cl)cc1`, “inactive”.
On to `Nc1ccc(N=Nc2ccccc2)cc1`, for which the AC50 is 15.6 µM (active).
Turning to `c1ccc(C2CO2)cc1` (stereo not given), the outcome was inactive.
On the same count and under the same terms, the result for `CCC(C)c1ccc(O)cc1` (stereo not given) reads “inactive”; that for `Cc1ccc(N)cc1`, “inactive”.
On to `Cc1cc(N=Nc2ccccc2C)ccc1N`, for which the AC50 was 4.14 µM (active).
As to `OCCCBr`, the result was inactive.
The same measure, in the same setting: the result for `CCN(CC)N=O` reads “inactive”.
Regarding `CCOC(=O)[C@]1(c2ccccc2)Oc2ccccc2[C@@H]1N`, the AC50 is 87.9 µM (active).
Regarding `Oc1ccccc1Cl`, the outcome was inactive.
Regarding `Cc1ccc(N=C=O)cc1N=C=O`, the AC50 is 50 µM (active).
Turning to `c1ccc2c(c1)-c1cccc3cccc-2c13`, the compound was classed as inactive.
Still for that read-out and setting: then `CN(C)c1ccc(C(=O)c2ccc(N(C)C)cc2)cc1`, with “inactive”.
On to `C[C@]12C=CC3=C4CCC(=O)C=C4CC[C@H]3[C@@H]1CC[C@@H]2O`, for which the half-maximal activity concentration (AC50) was 60.9 µM (active).
For the compound `CCCCCCCCn1sccc1=O`, the outcome was inactive.
On the same count and under the same terms, then `O=[N+]([O-])C(Br)(CO)CO`, with “inactive”.
Take `CC(C)(C)C(O)(CCc1ccc(Cl)cc1)Cn1cncn1` (stereo not given): the concentration at half-maximal activity (AC50) is 50 µM (active).
Still for that read-out and setting: then `Nc1ccc(Cl)cc1N`, with 38.8 µM (active).
On to `[As]#[In]`, for which the compound was classed as inactive.
Consider `Cc1cccc(N)c1N`, for which the AC50 is 50 µM (active).
With `CCOc1cccc(C2(N3CCN(c4ccccc4)CC3)CCC(C)CC2)c1` (stereo not given), the outcome was inactive.
For the compound `CC(C)N(Cc1ccccc1)C(=O)C(C)(C)C`, the compound was classed as inactive.
The same measure, in the same setting: the result for `Nc1cc(Cl)cc(C(=O)O)c1Cl` reads “inactive”.
The same measure, in the same setting: then `CN(C)C(=O)Nc1ccc(Cl)cc1`, with “inactive”; and `ClCCOCCCl`, with “inactive”.
`CCNS(=O)(=O)C(F)(F)C(F)(F)C(F)(F)C(F)(F)C(F)(F)C(F)(F)C(F)(F)C(F)(F)F`: the AC50 was 36.6 µM (active).
In the case of `O=C(O)C1C2CCC(O2)C1C(=O)O` (stereo not given), the compound was called inactive.
As for `Clc1ccc(C(c2ccc(Cl)cc2)C(Cl)(Cl)Cl)cc1`, the AC50 was 16.7 µM (active).
On to `OCCCl`, for which the call was inactive.
The same measure, in the same setting: then `O=C1CCCO1`, with “inactive”; and `O=[N+]([O-])c1ccc(Oc2ccc(Cl)cc2Cl)cc1`, with “inactive”.
Regarding `O=C(N[C@H](c1ccccc1)[C@@H]1CN2CCC1CC2)c1c(Cl)ccc(C(F)(F)F)c1Cl`, the AC50 was 21.4 µM (active).
Turning to `CCCCCCCCCCCCCN1CC(C)OC(C)C1` (stereo not given), the compound was classed as inactive.
The same measure, in the same setting: then `c1ccc(N=Nc2ccccc2)cc1`, with “inactive”.
Same read-out and setting: then `CC(C)(C)OOC(C)(C)CCC(C)(C)OOC(C)(C)C`, with “inactive”.
